# A selection: hits, their analogues and other compounds. The true share with any hit is near 0.5%.
# phage Ecoli inh – E. coli growth loss with phage present | growth absorbance | inhibition, % at 11.9 µM | 0.26% of 360,000 active | AID 651602; in the data active = inhibition above about 11%
# E coli growth-1 – inhibitors of Escherichia coli growth. 0.21% of 330,000 active. OD600 absorbance (no concentration beside the values). OD600, 23 h; stronger effect = lower value. AID 1053175;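 active = OD600 absorbance below the run mean of sample wells minus 3.6 SD, in any replicate, cut at about 0.56 in these data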
# AddAB inh – less growth of phage-infected E. coli with AddAB; E. coli expressing H. pylori AddAB, absorbance growth; inhibition, % at 11.9 µM; 0.29% of 330,000 active; AID 435030; in the data active = inhibition above about 12%;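 note: 0% = vehicle wells of infected cells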
# E coli growth-2 – bacterial growth inhibition, counter-screen for AddAB inhibitors. E. coli V3065 growth, OD600 absorbance, 18 h. inhibition, % at 11.9 µM. 0.27% of 330,000 active. AID 449728;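 active = inhibition above the campaign's mean inhibition across all tested compounds plus 3 SD, cut at about 9.9% in these data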;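 note: uninfected addAB+ strain grown without phage in ampicillin broth; 0% = DMSO wells and 100% = ciprofloxacin 0.95 µg/ml wells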
# Tat export inh – inhibitors of E. coli Tat protein transport; inhibition, % at 10 µM; AID 488895; E. coli MC4100 TorA-mCherry Tat export, fluorescence; 0.036% of 340,000 active;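 active = mean replicate inhibition at least 50% and at least half of replicates individually reaching 50%; inconclusive = only one of the two criteria met; inactive = neither criterion met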;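 note: exported cargo escapes ClpAP degradation while cytoplasmic cargo is degraded and loses fluorescence; 0% = median of neutral control wells and 100% = median of NaSCN control wells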
# RecBCD conf – growth loss of phage-infected V66 E. coli, RecBCD confirmation screen | shares compounds with phage Ecoli inh | E. coli V66 + T4 2- phage, growth OD | inhibition, % at 11.9 µM | 45% of 890 active | AID 651982;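 active = mean inhibition over triplicates exceeding the hit threshold derived in the original primary screen, cut at about 11% in these data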
# Ecoli viability – bacterial viability inhibition counter-screen for RecBCD | shares compounds with phage Ecoli inh | E. coli viability, absorbance (OD) growth | inhibition, % at 11.9 µM | 29% of 890 active; in the data active = inhibition above about 20%;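 note: E. coli strain V66 grown with compound alone and no phage infection; 0% = bacteria with DMSO vehicle only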
# AddAB counter – growth loss of phage-infected AddAB E. coli, RecBCD counter-screen; inhibition, % at 11.9 µM; E. coli expressing H. pylori AddAB + T4 phage, OD growth; gene 2 mutant T4, recBCD-deleted host; 45% of 890 active; shares compounds with phage Ecoli inh;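 active = mean inhibition above the solvent-only control wells' mean plus 3 SD, cut at about 22% in these data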;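 note: higher means less bacterial growth from phage killing when AddAB is blocked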
# * hit, by the source's call; ? = inconclusive; · = no result shown.
SMILES,phage Ecoli inh,E coli growth-1,AddAB inh,E coli growth-2,Tat export inh,RecBCD conf,Ecoli viability,AddAB counter
O=[N+]([O-])c1ccc(NC(=S)NCCc2ccc(Cl)cc2)cc1,13*,0.58,11,11*,-19,3,5,9
O=S(=O)(c1ccc2c(c1)OCCO2)N1CC2CC1CN2S(=O)(=O)c1c(F)cccc1F (stereo unspecified),·,0.67,·,·,·,·,·,·
C=CCNC(=S)NNC(=O)c1ccc(OCCC)cc1,1,0.71,-2,0,-5,·,·,·
CC(=NNc1nc2ccccc2o1)c1ncccn1,30*,·,·,·,-17,29*,36*,20
Cn1cc(CC(=O)N2CCN(c3ccccc3F)CC2)c2ccccc21,84*,0.69,2,-1,-9,-2,-2,-7
O=[N+]([O-])c1ccc(NC(=S)NCCc2ccccc2)cc1,8,0.59,8,6,-3,·,·,·
O=C(Nc1ccc(Cl)cn1)c1ccc([N+](=O)[O-])o1,18*,0.5,·,·,-28,7,8,96*
Cc1cccc(OCCOc2ccc(C=NNC(=O)Cc3nnc(N)s3)cc2)c1,·,0.76,·,·,·,·,·,·
Cc1nnc(NS(=O)(=O)c2ccc(F)cc2)s1,1,·,·,·,2,·,·,·
CN(C)c1ccc(Sc2ccc3nc(N)nc(N)c3c2)cc1,99*,·,·,·,·,64*,68*,82*
Cc1onc(-c2ccccc2)c1C(=O)OCC(=O)Nc1ccccc1,3,0.69,·,·,2,·,·,·
COc1ccc(-n2c(SCC(=O)NN=C(C)c3cccnc3)nc3ccccc3c2=O)cc1,·,0.73,·,·,·,·,·,·
CCOC(=O)c1ccc(NC(=O)CSc2nc3ncccc3[nH]2)cc1,11*,0.56,11,8,-6,4,6,10
CC(C)Nc1ccc(Nc2ccnc3cc4ccccc4cc23)cc1,9,0.6,5,5,-1,·,·,·
CC1CN(C(C)CO)C(=O)c2cc(NC(=O)Nc3ccc(C(F)(F)F)cc3)ccc2OC1CN(C)C(=O)Nc1ccccc1 (stereo unspecified),·,0.71,·,·,·,·,·,·
O=C(NN=C1CCc2ccccc21)c1ccc(O)cc1,·,0.63,·,·,·,·,·,·
CCCc1ccc(OCc2ccc(C(=O)NN=Cc3cccc([N+](=O)[O-])c3)o2)c(OC)c1,·,0.75,·,·,·,·,·,·
C=Cc1cnc([N+](=O)[O-])n1C,29*,·,·,·,·,19*,21*,97*
CCOC(=O)c1c(C)[nH]c(C(=O)N/N=C\c2ccccc2O)c1C,17*,·,6,-3,7,5,7,9
O=C(Nc1cc(Cl)ccc1O)c1snnc1-c1ccccc1,14*,0.61,11,9.8*,13,5,8,4
CCC(=O)NC(c1ccco1)c1cc(Br)c2cccnc2c1O (stereo unspecified),20*,·,·,·,·,6,10,18
CC(=O)NC(c1ccc(N(C)C)cc1)c1cc(Cl)c2cccnc2c1O (stereo unspecified),19*,·,·,·,·,7,9,22*
O=[N+]([O-])c1ccc(/C=[N+](\[O-])[C@@H]2CCCC[C@@H]2/[N+]([O-])=C/c2ccc([N+](=O)[O-])o2)o1,3,0.63,5,8,-17,·,·,·
CC(C)(C)c1nnc(N/N=C/c2cc(Br)ccc2O)n(N)c1=O,12*,·,12,3,-20,6,10,28*
CN(C)c1ccc(-c2nc3ccccn3c2N=Cc2ccc(Br)cc2)cc1,·,0.66,·,·,·,·,·,·
SMILES,phage Ecoli inh,E coli growth-1,AddAB inh,E coli growth-2,Tat export inh,RecBCD conf,Ecoli viability,AddAB counter
CC(=O)NC(c1ccco1)c1cc(Cl)c2cccnc2c1O (stereo unspecified),6,·,·,·,·,·,·,·
O=C(O)C=CC(=O)NCc1cn(-c2ccccc2)nc1-c1cccc(Br)c1,·,0.67,·,·,·,·,·,·
COc1ccc(C2C3C(=O)N(C(C)(C)C)C(=O)C3[C@]3(Cc4ccc(Cl)cc4)C(=O)N(c4cccc(Br)c4)C(=O)N23)cc1 (stereo partly specified),·,0.72,·,·,·,·,·,·
COc1ccccc1S(=O)(=O)Cc1ccc(C(=O)N2CCOCC2)o1,35*,0.72,5,1,-6,-1,-1,0
Cc1ccc(Cn2cc(C=NNC(=O)Cc3nnc(NC(=O)c4ccc(C)cc4)s3)c3ccccc32)cc1,·,0.72,·,·,·,·,·,·
Cn1cc(S(=O)(=O)N2CCc3ccccc32)cc1C(=O)NC1CCCCC1,98*,0.67,1,-1,1,-4,-3,-4
C(=C\c1ccco1)/c1nc2ccccc2[nH]1,10,0.57,7,2,-29,·,·,·
O=C(Cc1cnn(-c2ccccc2)c1)c1ccc(O)c(O)c1O,11*,0.64,12,8,12,2,5,10
Cc1ccc(S(=O)(=O)N=C(c2ccccc2)N(C)C)c(C)c1,·,0.7,·,·,·,·,·,·
CCN(CC)c1ccc(C(=C2C=CC(=[N+](CC)CC)C=C2)c2ccccc2)cc1,79*,·,·,·,64*,73*,80*,83*
Cc1nccn1Cc1ccccc1,100*,0.7,-1,2,7,0,1,0
CC(C)CC(NC(=O)c1[nH]cnc1C(=O)NC(C)C(=O)OCc1ccccc1)C(=O)OCc1ccccc1 (stereo unspecified),·,0.66,·,·,·,·,·,·
CON=C(C(=O)NC1C(=O)N2C(C(=O)O)=C(CSc3nc(=O)c(=O)[nH]n3C)CSC12)c1csc(N)n1 (stereo unspecified),102*,·,·,·,-22,102*,103*,103*
O=C(c1cccc(C(F)(F)F)c1)N1CCc2c([nH]c3ccccc23)C1C(F)(F)F (stereo unspecified),75*,0.69,3,0,15,0,-1,2
C=CCn1c(=O)c(C(=O)NCCc2ccccc2)c(O)c2ccccc21,13*,0.65,10,13*,7,6,10,8
Fc1ccc(NC(=S)Nc2ccccc2OC(F)F)cc1Cl,13*,0.6,5,2,4,5,7,9
Fc1ccc(NC(=S)NCc2ccccc2)cc1,3,0.65,2,1,14,·,·,·
COC(=O)c1cccc(C=NNC(N)=S)c1O,·,0.67,·,·,·,·,·,·
CCOC(=O)C1C2COc3ccc(Br)cc3C2N2C(=O)CN(Cc3ccc(C)cc3)C(=O)[C@@]12C (stereo partly specified),·,0.71,·,·,·,·,·,·
O=S(=O)(c1ccc(Cl)cc1)N1CCN(Cc2ccc(O)c3ncccc23)CC1,17*,0.7,8,9,1,6,11,14
Cc1cc(-c2ccccc2)n(-c2cc(N/N=C/c3ccccc3O)ncn2)n1,16*,·,9,5,-4,6,7,4
COC(=O)c1ccc(NC(=O)Nc2ccc(F)c(Cl)c2)cc1,12*,0.6,9,10*,-5,5,5,9
